Records with an inconclusive call do not appear. A call without a number means that no potency is given here. Values without a mark were called inactive. The source made the active and inactive calls. The call rests on the fitted dose curve; in most records, active means well fitted curve in the direction sought with a large enough effect; inconclusive means small, poorly fitted or top-dose-only effect, or another doubt; inactive means no such curve, though single readings can be large; an effect the other way counts as inactive or inconclusive.
Tests used:
[1] = biological target: Rap guanine nucleotide exchange factor 3 (Homo sapiens) (UniProt O95398); test: Confirmatory qHTS for antagonist of cAMP-regulated guanine nucleotide exchange factor 3 (EPAC1) (AID 1645880); further: nearly all actives have a fitted effect of over 55% in size; further: potency means the concentration at half of the fitted maximal effect
Chain of Rap guanine nucleotide exchange factor 3 (Homo sapiens) (O95398 whole entry, looked up): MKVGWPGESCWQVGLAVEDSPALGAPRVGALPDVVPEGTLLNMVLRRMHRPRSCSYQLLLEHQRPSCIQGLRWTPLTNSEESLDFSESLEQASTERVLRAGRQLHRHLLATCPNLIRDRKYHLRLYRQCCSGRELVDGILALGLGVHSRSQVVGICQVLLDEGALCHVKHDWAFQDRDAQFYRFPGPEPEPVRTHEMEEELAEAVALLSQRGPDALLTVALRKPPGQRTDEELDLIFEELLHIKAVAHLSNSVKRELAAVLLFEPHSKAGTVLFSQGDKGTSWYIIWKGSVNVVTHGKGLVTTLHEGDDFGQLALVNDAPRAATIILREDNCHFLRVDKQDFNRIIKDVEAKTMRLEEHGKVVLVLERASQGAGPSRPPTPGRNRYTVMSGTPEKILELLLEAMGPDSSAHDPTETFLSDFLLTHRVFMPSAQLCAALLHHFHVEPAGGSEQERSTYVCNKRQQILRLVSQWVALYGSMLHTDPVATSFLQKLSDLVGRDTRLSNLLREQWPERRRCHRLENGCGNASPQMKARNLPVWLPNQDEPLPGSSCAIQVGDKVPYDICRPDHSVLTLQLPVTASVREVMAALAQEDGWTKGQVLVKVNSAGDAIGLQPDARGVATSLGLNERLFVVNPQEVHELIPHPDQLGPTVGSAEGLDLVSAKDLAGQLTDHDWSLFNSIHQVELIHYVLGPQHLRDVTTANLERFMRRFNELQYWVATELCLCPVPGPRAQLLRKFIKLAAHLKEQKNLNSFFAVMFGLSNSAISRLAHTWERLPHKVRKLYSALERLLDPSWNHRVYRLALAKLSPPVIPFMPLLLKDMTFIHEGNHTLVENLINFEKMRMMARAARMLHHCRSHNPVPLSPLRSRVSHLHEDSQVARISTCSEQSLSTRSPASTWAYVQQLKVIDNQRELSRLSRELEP
How it was run: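 Nucleotide exchange uses 100 nM EPAC1, 250 nM RAP1B-BODIPY-GDP and 50 uM GDP, with compounds in a concentration-titration series. After 5 min at room temperature, fluorescence (480 nm ex/540 nm em) is read every 5 min for 30 min. Data are normalized to control ATA and DMSO.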

[2] = biological target: Rap guanine nucleotide exchange factor 3 (Homo sapiens) (UniProt O95398); test: Confirmatory qHTS for agonist of cAMP-regulated guanine nucleotide exchange factor 3 (EPAC1) (AID 1645881);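 further: EPAC1 catalysed release of BODIPY-GDP from Rap1B seen as fluorescence loss; nearly all actives have a fitted effect of over 75% in size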
[3] = biological target: Rap guanine nucleotide exchange factor 4 (Homo sapiens) (UniProt Q8WZA2); test: Confirmatory qHTS for agonist of cAMP-regulated guanine nucleotide exchange factor 4 (EPAC2) (AID 1645884);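 further: nucleotide exchange releases bodipy-GDP from Rap1 and this lowers its fluorescence; nearly all actives have a fitted effect of over 65% in size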
Chain of Rap guanine nucleotide exchange factor 4 (Homo sapiens) (Q8WZA2 whole entry, looked up): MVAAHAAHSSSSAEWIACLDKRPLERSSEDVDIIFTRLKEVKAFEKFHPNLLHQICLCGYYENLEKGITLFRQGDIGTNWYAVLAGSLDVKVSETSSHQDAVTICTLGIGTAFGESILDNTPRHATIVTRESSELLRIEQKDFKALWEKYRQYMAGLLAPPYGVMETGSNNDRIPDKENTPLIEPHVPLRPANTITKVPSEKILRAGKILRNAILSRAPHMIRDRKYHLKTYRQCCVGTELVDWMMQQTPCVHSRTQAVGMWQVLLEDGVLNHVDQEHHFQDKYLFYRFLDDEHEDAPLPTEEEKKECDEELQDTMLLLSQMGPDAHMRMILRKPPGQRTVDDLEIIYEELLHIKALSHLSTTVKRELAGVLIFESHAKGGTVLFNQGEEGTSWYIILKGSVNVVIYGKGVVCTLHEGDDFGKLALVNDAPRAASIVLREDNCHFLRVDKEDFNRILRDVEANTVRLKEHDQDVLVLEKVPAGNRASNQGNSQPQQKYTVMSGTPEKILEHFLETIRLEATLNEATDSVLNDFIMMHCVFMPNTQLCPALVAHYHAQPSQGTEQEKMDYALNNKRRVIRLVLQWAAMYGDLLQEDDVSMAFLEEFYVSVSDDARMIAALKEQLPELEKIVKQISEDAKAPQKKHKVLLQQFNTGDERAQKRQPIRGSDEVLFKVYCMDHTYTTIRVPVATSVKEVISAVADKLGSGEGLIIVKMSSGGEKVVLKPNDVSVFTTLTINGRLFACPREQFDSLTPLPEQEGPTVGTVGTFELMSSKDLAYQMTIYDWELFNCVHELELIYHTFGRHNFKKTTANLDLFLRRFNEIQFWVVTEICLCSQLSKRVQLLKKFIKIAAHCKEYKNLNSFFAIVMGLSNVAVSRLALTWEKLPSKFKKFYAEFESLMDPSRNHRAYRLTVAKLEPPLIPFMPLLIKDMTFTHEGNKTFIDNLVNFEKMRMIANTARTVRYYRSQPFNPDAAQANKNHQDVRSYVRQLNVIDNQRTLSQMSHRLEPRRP

[4] = biological target: Rap guanine nucleotide exchange factor 4 (Homo sapiens) (UniProt Q8WZA2); test: Confirmatory qHTS for antagonist of cAMP-regulated guanine nucleotide exchange factor 4 (EPAC2) (AID 1645885); further: nearly all actives have a fitted effect of over 25% in size; further: potency means the concentration at half of the fitted maximal effect
[5] = biological target: Rap guanine nucleotide exchange factor 3 (Homo sapiens) (UniProt O95398); test: Counterscreen qHTS for antagonist of cAMP-regulated guanine nucleotide exchange factor 3 (EPAC1) (AID 1645888);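 further: fluorescence loss as bound BODIPY-GDP is released from Rap1B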
How it was run: (§1)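 Rap1B-BODIPY-GDP 250 nM + GDP 50 uM; cpds 7-pt, final 9.74 nM–152 uM (activator mode) or from 7.32 nM upwards (inhibitor mode); RT; FI 480/540 nm at 5 and 30 min, then ± cAMP, reread.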

[6] = biological target: Rap guanine nucleotide exchange factor 3 (Homo sapiens) (UniProt O95398); test: Counterscreen qHTS for agonist of cAMP-regulated guanine nucleotide exchange factor 3 (EPAC1) (AID 1645889); further: nearly all actives have a fitted effect of over 40% in size
How it was run: as §1

Structure (SMILES)	Potency [1]	Potency [2]	activation [3]	Potency [4]	activity change, negative = inhibition [5]	activation [6]	Potency [3]	Potency [5]	Potency [6]
COc1ccc2c(c1)C1=NN(/C(C)=C/C(C)=O)C(c3cccc(F)c3)C1CC2 (stereo unspecified)	inactive	inactive	0.819% [at 17.1 µM, percent relative to cAMP agonist control]	inactive	-17.2% [at 30.8 µM]	8.14% [at 30.8 µM]			
O=C(Cn1c(=O)oc2cc(S(=O)(=O)N3CCCCC3)ccc21)N1CCc2ccccc2C1	inactive	inactive		inactive			inactive	inactive	inactive
COc1cc(OC)nc(Oc2cc(/C=N/O)ccc2OC)n1	inactive	inactive	-0.415% [at 17.1 µM, percent relative to cAMP agonist control]	inactive	-10.5% [at 30.8 µM]	1.61% [at 30.8 µM]			
CCOC(=O)C1=CCN(S(=O)(=O)c2ccc(C)cc2)C1c1cccs1 (stereo unspecified)	inactive	inactive	5.63% [at 17.1 µM, percent relative to cAMP agonist control]	inactive	6.49% [at 30.8 µM]	22.8% [at 30.8 µM]			
Oc1ccccc1-c1nc(NCc2ccccc2)c2ccccc2n1	inactive	inactive		inactive			inactive	inactive	inactive
Cc1ccc(CNC(=O)c2ccc3c(=O)[nH]c4c(C(=O)NCC5CCCO5)sc(=S)n4c3c2)cc1 (stereo unspecified)	84.9 µM (active)	inactive		inactive			inactive	inactive	inactive
O=c1[nH]c(/C=C/c2cccc([N+](=O)[O-])c2)c([N+](=O)[O-])c(=O)[nH]1	16.9 µM (active)	inactive		inactive			inactive	inactive	inactive
COc1ccc(N2CCN(C(=O)c3noc4c3CCCCC4)CC2)cc1	inactive	inactive		inactive			inactive	inactive	inactive
Cc1cccc(NC(=O)CN2C(=O)S/C(=C\c3ccc(O)c([N+](=O)[O-])c3)C2=O)c1	23.9 µM (active)	inactive		inactive			inactive	inactive	inactive
Cc1noc(C)c1CSc1ncnc2sc(C)c(C)c12	inactive	inactive		inactive			inactive	inactive	inactive
CC1CCN(C(=O)CSc2nnc(CN3CCOCC3)n2-c2ccccc2)CC1	inactive	inactive		inactive			inactive	inactive	inactive
O=CN1N=C(c2ccccc2)CC1c1ccc(Cl)cc1 (stereo unspecified)	inactive	inactive		inactive			inactive	inactive	inactive
Cc1cnc(C(=O)N(c2ccc(N3CCOCC3)cc2)C2C(=O)Nc3ccccc3N=C2c2ccc(F)cc2)cn1 (stereo unspecified)	inactive	inactive		inactive			inactive	inactive	inactive
CCc1nnc(NS(=O)(=O)c2ccc(NC(=S)NC(=O)/C=C/c3ccccc3)cc2)s1	67.5 µM (active)	inactive		inactive			inactive	inactive	inactive
Cc1ccc(S(=O)(=O)N2C(c3ccc(Cl)c(Cl)c3)CC=C(C(=O)O)C2c2ccc(Cl)cc2)cc1 (stereo unspecified)	84.9 µM (active)	inactive		inactive			inactive	inactive	inactive
COc1cccc(OC)c1C(=O)Nc1ccccc1Sc1ccccc1	inactive	inactive		inactive			inactive	inactive	inactive
Cc1ccc2oc(=O)n(CCOc3ccccc3Cl)c2c1	inactive	inactive		inactive			inactive	inactive	inactive
CC1(C)CC(=O)c2sc(N3CCCCC3)nc2C1	inactive	inactive		75.7 µM (active)			inactive	inactive	inactive
COc1cccc(CN2CC(O)=C(c3nc(-c4ccc(Cl)cc4)cs3)C2=N)c1	inactive	inactive	0.958% [at 17.1 µM, percent relative to cAMP agonist control]	inactive	-19.7% [at 30.8 µM]	0.754% [at 30.8 µM]			
COc1ccccc1-n1c(-c2ccccc2)c[n+]2c1CCc1ccccc1-2	inactive	inactive		inactive			inactive	inactive	inactive
COc1cccc(NC(=O)CN(C)C(=O)CNC(=O)c2ccc(Oc3ccccc3)cc2)c1	inactive	inactive	6.73% [at 17.1 µM, percent relative to cAMP agonist control]	inactive	-3.89% [at 30.8 µM]	29.7% [at 30.8 µM]			

From PubChem BioAssay (NCATS)
